This excerpt belongs to a sample that is enriched for hits.
Tgondii IFNg = T. gondii growth inhibition under IFN-gamma; Toxoplasma gondii growth in IFN-gamma-treated host cells; stronger effect = lower value; activity change, negative = inhibition, % (concentration not given with the values); 69,000 compounds, 3.8% hits; AID 1259416; in the data active means activity change below about -70%, passing the limit was not always enough;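 further: host cells are HeLa cells infected with Toxoplasma gondii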
Active calls of the source: *; i = inactive; ! = not confirmed by another sample.

SMILES | Tgondii IFNg
Cc1nc(-c2ccc(F)cc2)sc1-c1ccc(SCc2ccccc2F)nn1 | 2
Cc1ccc(-c2cc(C3CCN(C(=O)c4ccn[nH]4)C3)ccn2)c2cccnc12 (centres undefined) | -6
CCCn1c(=O)c(-c2nc(-c3ccccc3Cl)no2)c(O)c2ccccc21 | -27
Nc1cc2ncnc(Nc3cccc(Br)c3)c2cc1N | 11
CCN(Cc1ccccc1)C(=O)CN1C(=O)CCc2cc(S(=O)(=O)N3CCC(C)CC3)ccc21 | -45
CCn1c(-c2cc(NC(=O)c3cnccn3)n[nH]2)cc2cc(OC)ccc21 | 13
CCOc1ccccc1NC(=O)c1nc(Nc2ccccc2)c2ccccc2n1 | -82*
CCn1ccnc1Cn1cnc(-c2ccccc2)c1-c1c(OC)cccc1OC | 2
CCCn1cc(CN2CCN(Cc3cccc(Cl)c3)CC2)c(C)n1 | -9
COCCN1C(=O)CCc2cc(NS(=O)(=O)c3ccc(F)cc3F)ccc21 | 60
Cc1cccc(-c2nc(Cn3nnc(C(=O)NCc4ccc5c(c4)OCO5)c3C)c(C)o2)c1 | -95*
COc1ccc(-c2nc(C)c(CCNC(=O)c3ccc([N+](=O)[O-])cc3)s2)cc1OC | i
CC(C)Cc1cc(C(=O)NCc2cnn3ccccc23)n(C)n1 | -34
Cc1nc(-c2ccc(F)cc2)sc1CCNS(=O)(=O)c1ccccc1Cl | 48
COc1ccc(C#Cc2ccc3c(c2)[C@H]2[C@H](CCN2C(=O)Nc2ccc(C(F)(F)F)cc2)[C@H](CO)N3C)cc1 | 7
Cc1nc(OCC(=O)Nc2cc(Cl)ccc2C)c2ccccc2n1 | -8
O=S(=O)(NCCc1csc(-c2ccc(Cl)cc2)n1)c1ccc(F)cc1F | -11
S=C1N(CN2CCOCC2)CCN1CN1CCOCC1 | 19
COC(=O)[C@@H]1C[C@@H](NC(=O)CN2CCCCCCC2)CN1C | -2
C[C@H](CO)N1C[C@H](C)[C@@H](CN(C)Cc2ccc(Oc3ccccc3)cc2)Oc2c(NC(=O)CCC(F)(F)F)cccc2C1=O | -65
Clc1ncnc2sc(-c3ccccc3)cc12 | 62
CN1C(=O)c2cc(NC(=O)c3cccc(F)c3)ccc2OC[C@@H]2O[C@H](CC(=O)NCC3CCCCC3)CC[C@@H]21 | -23
CCc1ccc(CN2CCC(N(C)C)CC2C(=O)O)o1 (centres undefined) | -2
CN1CCC2(c3ccccc3)CCN(CC3CC3)CC12 (centres undefined) | -21
CCN1c2cc(C)ccc2-n2cccc2C12CCN(C(=O)Nc1ccc(OC)cc1OC)CC2 | -72*
SMILES | Tgondii IFNg
Cc1n[nH]c(C)c1C(NC(=O)CSC(C)C)C(=O)O (centres undefined) | 37
CN(C)c1ccc(C(=C2C=CC(=[N+](C)C)C=C2)c2ccc(N(C)C)cc2)cc1 | -81*
CO[C@@H]1CN(C)C(=O)c2ccc(NC(=O)c3nc4ccccc4s3)cc2OC[C@@H](C)N(Cc2cccnc2)C[C@H]1C | -85*
CO[C@@H]1CN(C)C(=O)c2ccc(NC(=O)c3cccnc3)cc2OC[C@@H](C)N(CC2CCCCC2)C[C@H]1C | 144
Cc1cccc(-c2ccc([C@H]3[C@@H](CO)N4CCCCN(S(=O)(=O)c5ccccc5F)C[C@H]34)cc2)c1 | -80*
CC(=O)Nc1ccc(-c2cccc3ccnn23)cn1 | 12
CN1C(=O)c2cc(NC(=O)c3cccc(F)c3)ccc2OC[C@H]2O[C@@H](CC(=O)NCC3CCCCC3)CC[C@H]21 | -77*!
O=C1CCc2cc(S(=O)(=O)NCCc3ccccc3)cc3c2N1CCC3 | -5
COCCNC(=O)c1nc(Nc2cccc(C)c2)c2ccccc2n1 | -33
COc1ccc(-c2nc3c(s2)CN(S(=O)(=O)c2ccc(F)cc2)CC3)cc1OC | 18
COc1ccc(S(=O)(=O)N2CCCC2c2ccnc(Nc3ccccn3)n2)cc1 (centres undefined) | 32
COc1ccc(CN(C)C[C@@H]2OCCCC[C@H](C)Oc3ccc(NC(=O)C4CCCCC4)cc3C(=O)N([C@@H](C)CO)C[C@@H]2C)cc1 | 93
COC(=O)c1c(NC(=O)Cn2nc(C(F)(F)F)c(Br)c2C)sc2c1CCCC2 | 6
CC1CCN(S(=O)(=O)c2ccc3c(c2)CCC(=O)N3CC(=O)Nc2cccc(Cl)c2)CC1 | -87*
CSc1ccc(C(=O)C2CCCN(C(=O)CCc3n[nH]c(C)n3)C2)cc1 (centres undefined) | -3
FC(F)(F)C1CN(c2nc(-c3ccccc3)no2)CCO1 (centres undefined) | 21
COc1cccc(C(=O)NCCc2csc(-c3cccc(C)c3)n2)c1 | 366
COc1ccc(C(=O)Nc2ccc(-c3nc(Cn4nc(C)c(C)c4C)c(C)o3)cc2)cc1 | -93*
COc1ccc(F)c([C@@H]2NC(=O)CC[C@H]2NCc2cn[nH]c2-c2ccccc2)c1 | -1
COc1ccc(-c2cc(-c3ccc4ccccc4c3)n(C)c2-c2ccc(F)cc2)cc1 | -94*
Cn1nnnc1SCCNCC(=O)NC1CCCCCCC1 | -3
CC1CCN(S(=O)(=O)c2ccc3c(c2)CCC(=O)N3CC(=O)NCc2ccccc2)CC1 | -11
CCCN1C(=O)CCc2cc(NC(=O)CCOC)ccc21 | 7
COCCn1nnnc1C(c1cccs1)N1CCN(c2cc(C)ccc2C)CC1 (centres undefined) | -95*
CCOc1ccc2nc(SCC(=O)n3c4c(c5ccccc53)CCCC4)sc2c1 | 29
CCN(CC)CCCNC(=O)c1cc2c(c3ccccc3n2CC2CC2)n1C | -77*
CCCCOc1ccccc1C(=O)N1CCOC(C(F)(F)F)C1 (centres undefined) | -7

Compound activity: PubChem, Broad Institute
